# In PubChem BioAssay (NCI):
# The panel holds about 83,000 compounds, 20% with a hit somewhere; the sample as a whole holds those more often.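 Activity criterion: percent growth below 10, measured after cells in 96-well plates were exposed to a single compound concentration for 48 hours.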 Calls of active or inactive are those of the source.
# Tested on: MCF7 breast
# Experiment: NCI-60 one-dose screen, 48 h (100 = growth as untreated, 0 = no growth, -100 = all killed)
# Settings: 10 µM
row,Structure (SMILES),growth
1,O=C(NO)c1ccc(-c2nc3ccc4[nH]ncc4c3c3c2CCCC3)cc1,-20.8% (active)
2,O=C(CNc1nc(-c2ccccc2)cs1)Nc1ccc(Cl)cc1,-85.5% (active)
3,COc1cc2c3c(n(CCCN4CCOCC4)c(=O)c2cc1OC)-c1nc2c(cc1C3=O)OCO2,14% (inactive)
4,Cc1ccc(/C=C/C(=O)c2ccc(NC(=O)CSc3nnc(-c4c[nH]c5ccccc45)n3-c3ccccc3)cc2)c(C)c1,3.33% (active)
5,O=C(CN1CCN(c2ncnc3c2cnn3-c2ccccc2)CC1)Nc1nncs1,16.1% (inactive)
6,CC(=O)Oc1ccccc1C(=O)Oc1ccc(C(=O)/C=C/c2ccncc2)cc1,0.657% (active)
7,O=C(NC(=S)N1CCN(c2ncnc3c2cnn3-c2ccccc2)CC1)c1ccc(Cl)cc1,38.9% (inactive)
8,C/C(=N\N=C\c1ccc(N(C)C)cc1)c1ccc2c(c1)Nc1ccccc1S2,35.8% (inactive)
9,COC(=O)C[C@](O)(CCCC(C)(C)O)C(=O)O[C@H]1C(OC)=C[C@@]23CCC(=O)N2CCc2cc4c(cc2[C@@H]13)OCO4,87.3% (inactive)
10,CN1CCN(Cc2ccc(NC(=O)c3cncc(C#Cc4cnc5ccc(N[C@H]6CCOC6)nn45)c3)cc2C(F)(F)F)CC1,-84.4% (active)
11,CCOc1ccc(/C=N/NC(=O)Cn2nc(Cc3ccc([N+](=O)[O-])cc3)c3onc(C)c3c2=O)cc1,9.23% (active)
12,CN1CCN(c2ccc(C(=O)/C=C/c3ccc(OC(F)F)cc3)cc2)CC1,-71.7% (active)
13,COc1ccc(C2N(c3ccc(Br)cc3)N=C(C(C)=O)N2[C@H]2[C@H](OC(C)=O)O[C@H](COC(C)=O)[C@@H](OC(C)=O)[C@@H]2OC(C)=O)cc1 (some centres undefined),62.7% (inactive)
14,CCOC(=O)C1=C(N)N(c2ccccc2)C2=C(C(=O)CC(C)(C)C2)C1c1ccc(Cl)cc1 (centres undefined),17.4% (inactive)
15,CCCn1c(=O)c2[nH]c(-c3ccc(OCc4nc5ccc(F)cc5[nH]4)cc3)nc2n(CCC)c1=O,8.76% (active)
16,Cc1ccc(/C(CSc2nnc(-c3c[nH]c4ccccc34)n2-c2ccccc2)=N/O)cc1,-55% (active)
17,CN1CCN(c2ccc(C(=O)/C=C/c3cc(C(F)(F)F)ccc3Cl)cc2)CC1,-85.3% (active)
18,COc1ccc(C(=O)Nc2sc3c(c2C#N)CCC(=O)C3)cc1C(F)(F)F,-10.1% (active)
19,Cc1ccc(/C=C/C(=O)c2ccc(NC(=O)CSc3nnc(-c4c[nH]c5ccccc45)n3-c3ccccc3)cc2)cc1,8.55% (active)

row,Structure (SMILES),growth
1,COc1ccc(Nc2nc(N)n(Cc3cccc(Br)c3)n2)cc1,1.86% (active)
2,O=C1CCC(N2Cc3cc(NC(=O)COc4ccccc4)ccc3C2=O)C(=O)N1 (centres undefined),70.3% (inactive)
3,O=C(/C=C/Nc1ccccc1)c1ccc2c(c1)Nc1ccccc1S2,68.6% (inactive)
4,COc1cc2c(c(OC)c1OC)C(=O)CC(c1cccc(NC(=O)c3cccc(N)c3)c1)O2 (centres undefined),57.8% (inactive)
5,Cc1noc2c(Cc3ccc([N+](=O)[O-])cc3)nn(CC(=O)N/N=C/c3ccc(Br)cc3)c(=O)c12,68.4% (inactive)
6,COc1ccc(-c2nc(Nc3ccccc3S(N)(=O)=O)c3ccccc3n2)cc1,9.02% (active)
7,COc1cc(/C=C/C(=O)c2ccc(NC(=O)CSc3nnc(-c4c[nH]c5ccccc45)n3-c3ccccc3)cc2)cc(OC)c1OC,10% (inactive)
8,O=C(CSc1nnc(-c2ccc3nc(-c4ccc(Cl)cc4)[nH]c3c2)o1)Nc1ccc(Br)cc1,-25% (active)
9,Cc1ccn2c(C(=O)c3ccccc3)cc(-c3cc(-c4ccc(N(C)C)cc4)c(C#N)c(N)n3)c2c1,54.3% (inactive)
10,O=C1c2ccccc2C(=O)c2c1c(C(=O)c1ccc(Cl)cc1)n1c2ccc2c3ccccc3ccc21,93% (inactive)
11,Cn1c(O)c(N=Nc2nc(-c3cc4ccccc4oc3=O)cs2)c2cc(Br)ccc21,77.4% (inactive)
12,Cn1cc(-c2cc(N)n3nc(-c4c[nH]c5ccc(Br)cc45)cc3n2)c2cccnc21,-78.5% (active)
13,COc1ccc2c3nc4cc(C)c(C)cc4nc3n(CCN(C)C)c2c1,-16.6% (active)
14,O=C(CSc1nnc(-c2c[nH]c3ccccc23)n1-c1ccccc1)c1ccc(Br)cc1,53.4% (inactive)
15,OCc1[nH]nc2cc(Nc3ncc4ccc(Br)c(OC5CCC(O)CC5)c4n3)ccc12 (centres undefined),-74.7% (active)
16,Cc1cc(C)nc(NS(=O)(=O)c2ccc(N/C(N)=N/c3nccc(-c4ccccc4)n3)cc2)n1,37% (inactive)
17,N#Cc1c(NC(=O)c2ccc(C(O)(C(F)(F)F)C(F)(F)F)cc2)sc2c1CCC(=O)C2,-62.1% (active)
18,N#Cc1ccc(-c2nn(-c3ccc(C(=O)O)cc3)cc2CNc2cc(Cl)cc(C(F)(F)F)c2)cc1,5.75% (active)

# Tested on: HCT-116 colon
# Experiment: as above
# Settings: 10 µM
row,Structure (SMILES),growth
1,O=C(NO)c1ccc(-c2nc3ccc4[nH]ncc4c3c3c2CCCC3)cc1,2.92% (active)
2,O=C(CNc1nc(-c2ccccc2)cs1)Nc1ccc(Cl)cc1,-41.2% (active)
3,COc1cc2c3c(n(CCCN4CCOCC4)c(=O)c2cc1OC)-c1nc2c(cc1C3=O)OCO2,15.6% (inactive)
4,Cc1ccc(/C=C/C(=O)c2ccc(NC(=O)CSc3nnc(-c4c[nH]c5ccccc45)n3-c3ccccc3)cc2)c(C)c1,-4.32% (active)
5,O=C(CN1CCN(c2ncnc3c2cnn3-c2ccccc2)CC1)Nc1nncs1,8.23% (active)
6,CC(=O)Oc1ccccc1C(=O)Oc1ccc(C(=O)/C=C/c2ccncc2)cc1,-28.5% (active)
7,O=C(NC(=S)N1CCN(c2ncnc3c2cnn3-c2ccccc2)CC1)c1ccc(Cl)cc1,41.9% (inactive)
8,C/C(=N\N=C\c1ccc(N(C)C)cc1)c1ccc2c(c1)Nc1ccccc1S2,31.4% (inactive)
9,COC(=O)C[C@](O)(CCCC(C)(C)O)C(=O)O[C@H]1C(OC)=C[C@@]23CCC(=O)N2CCc2cc4c(cc2[C@@H]13)OCO4,89.7% (inactive)
10,CN1CCN(Cc2ccc(NC(=O)c3cncc(C#Cc4cnc5ccc(N[C@H]6CCOC6)nn45)c3)cc2C(F)(F)F)CC1,-62.6% (active)
11,CCOc1ccc(/C=N/NC(=O)Cn2nc(Cc3ccc([N+](=O)[O-])cc3)c3onc(C)c3c2=O)cc1,-26% (active)
12,CN1CCN(c2ccc(C(=O)/C=C/c3ccc(OC(F)F)cc3)cc2)CC1,-62.5% (active)
13,COc1ccc(C2N(c3ccc(Br)cc3)N=C(C(C)=O)N2[C@H]2[C@H](OC(C)=O)O[C@H](COC(C)=O)[C@@H](OC(C)=O)[C@@H]2OC(C)=O)cc1 (some centres undefined),69% (inactive)
14,CCOC(=O)C1=C(N)N(c2ccccc2)C2=C(C(=O)CC(C)(C)C2)C1c1ccc(Cl)cc1 (centres undefined),18.7% (inactive)
15,CCCn1c(=O)c2[nH]c(-c3ccc(OCc4nc5ccc(F)cc5[nH]4)cc3)nc2n(CCC)c1=O,3.12% (active)
16,Cc1ccc(/C(CSc2nnc(-c3c[nH]c4ccccc34)n2-c2ccccc2)=N/O)cc1,2.62% (active)
17,CN1CCN(c2ccc(C(=O)/C=C/c3cc(C(F)(F)F)ccc3Cl)cc2)CC1,-61.7% (active)
18,COc1ccc(C(=O)Nc2sc3c(c2C#N)CCC(=O)C3)cc1C(F)(F)F,0.735% (active)
19,Cc1ccc(/C=C/C(=O)c2ccc(NC(=O)CSc3nnc(-c4c[nH]c5ccccc45)n3-c3ccccc3)cc2)cc1,-40.2% (active)

row,Structure (SMILES),growth
1,COc1ccc(Nc2nc(N)n(Cc3cccc(Br)c3)n2)cc1,12% (inactive)
2,O=C1CCC(N2Cc3cc(NC(=O)COc4ccccc4)ccc3C2=O)C(=O)N1 (centres undefined),103% (inactive)
3,O=C(/C=C/Nc1ccccc1)c1ccc2c(c1)Nc1ccccc1S2,79.2% (inactive)
4,COc1cc2c(c(OC)c1OC)C(=O)CC(c1cccc(NC(=O)c3cccc(N)c3)c1)O2 (centres undefined),65.4% (inactive)
5,Cc1noc2c(Cc3ccc([N+](=O)[O-])cc3)nn(CC(=O)N/N=C/c3ccc(Br)cc3)c(=O)c12,64.4% (inactive)
6,COc1ccc(-c2nc(Nc3ccccc3S(N)(=O)=O)c3ccccc3n2)cc1,-42.9% (active)
7,COc1cc(/C=C/C(=O)c2ccc(NC(=O)CSc3nnc(-c4c[nH]c5ccccc45)n3-c3ccccc3)cc2)cc(OC)c1OC,-30.2% (active)
8,O=C(CSc1nnc(-c2ccc3nc(-c4ccc(Cl)cc4)[nH]c3c2)o1)Nc1ccc(Br)cc1,-61.9% (active)
9,Cc1ccn2c(C(=O)c3ccccc3)cc(-c3cc(-c4ccc(N(C)C)cc4)c(C#N)c(N)n3)c2c1,63.4% (inactive)
10,O=C1c2ccccc2C(=O)c2c1c(C(=O)c1ccc(Cl)cc1)n1c2ccc2c3ccccc3ccc21,104% (inactive)
11,Cn1c(O)c(N=Nc2nc(-c3cc4ccccc4oc3=O)cs2)c2cc(Br)ccc21,48.9% (inactive)
12,Cn1cc(-c2cc(N)n3nc(-c4c[nH]c5ccc(Br)cc45)cc3n2)c2cccnc21,-87.9% (active)
13,COc1ccc2c3nc4cc(C)c(C)cc4nc3n(CCN(C)C)c2c1,-61.1% (active)
14,O=C(CSc1nnc(-c2c[nH]c3ccccc23)n1-c1ccccc1)c1ccc(Br)cc1,54.3% (inactive)
15,OCc1[nH]nc2cc(Nc3ncc4ccc(Br)c(OC5CCC(O)CC5)c4n3)ccc12 (centres undefined),6.59% (active)
16,Cc1cc(C)nc(NS(=O)(=O)c2ccc(N/C(N)=N/c3nccc(-c4ccccc4)n3)cc2)n1,76.6% (inactive)
17,N#Cc1c(NC(=O)c2ccc(C(O)(C(F)(F)F)C(F)(F)F)cc2)sc2c1CCC(=O)C2,-77.7% (active)
18,N#Cc1ccc(-c2nn(-c3ccc(C(=O)O)cc3)cc2CNc2cc(Cl)cc(C(F)(F)F)c2)cc1,-2.71% (active)
